Compound activity (PubChem BioAssay)
ALDH1A1 inh = qHTS Assay for Inhibitors of Aldehyde Dehydrogenase 1 (ALDH1A1) | Aldehyde dehydrogenase 1A1 (Homo sapiens), P00352 | Purified ALDH1A1, NADH fluorescence, propionaldehyde substrate | Potency, µM (top dose mostly 75.3 µM), for the others: at the top dose activity, negative = inhibition, hits mostly inhibitors | 220,000 tested, 7.3% active | AID 1030, 2008;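 also: potency is read from the fitted curve at half-maximal effect; plate controls were no enzyme wells and a reference inhibitor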
PNC inhibitor = High Content Assay for Compounds that inhibit the Assembly of the Perinucleolar Compartment; PC3M PTB-GFP, PNC prevalence imaging, 16 h; hits give low values; activity change (PNC), negative = inhibition, % at 10 µM; 140,000 tested, 3.1% active; AID 2417, 2010;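 active = readout at or below -70, meaning at least 70% loss of cells showing the perinucleolar compartment, a nuclear body marking cancer cells; inconclusive = readout between -30 and a set limit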;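 also: plate controls were DMSO wells for no effect and camptothecin positive control wells for full effect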
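Compounds are pinned in duplicate onto adhered PC3M cells stably expressing GFP-tagged PTB and incubated 16 h at 37 C. Cells are then fixed, nuclei stained with Hoechst, and PNC-positive cells counted.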
IMPase inh = qHTS Assay for Identifying the Cell-Membrane Permeable IMPase Inhibitors | Inositol monophosphatase 1 (Rattus norvegicus), P97697 | CHO-M1 cells, IP1 accumulation, HTRF TR-FRET ratio | inhibition (IP1 accumulation), % at 46.1 µM | 120,000 tested, under 10 active | AID 901, 2007; active = well fitted curve in the direction sought with a large enough effect in the signal ratio, not every such curve was filed as active; inconclusive = small, poorly fitted or top-dose-only effect, or a change in a side signal; inactive = no such curve, though single readings can be large or run the other way; the % refers to the signal ratio;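 also: cells stimulated with carbachol in lithium chloride buffer; plate controls were DMSO basal wells for no effect and reference inhibitor wells for full effect; higher means more IMPase inhibition seen as more IP1 and lower FRET ratio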
Target sequence (P97697 whole entry, looked up): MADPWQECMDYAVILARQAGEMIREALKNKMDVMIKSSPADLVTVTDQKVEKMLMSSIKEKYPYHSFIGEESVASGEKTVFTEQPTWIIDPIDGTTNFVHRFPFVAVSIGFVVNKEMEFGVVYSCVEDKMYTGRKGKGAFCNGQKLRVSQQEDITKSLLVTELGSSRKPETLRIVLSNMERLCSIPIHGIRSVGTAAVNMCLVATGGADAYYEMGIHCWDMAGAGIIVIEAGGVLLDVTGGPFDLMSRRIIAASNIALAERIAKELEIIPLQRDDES
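CHO-M1, 2000 cells/well, cultured 16–30 h; cpd up to 46 uM; carbachol (50 uM solution, stimulation buffer w/ 50 mM LiCl, pH 7.4), 30 min 37C; IP-One TR-FRET, 10 min RT; Ex 320/Em 665, 620; Hill-fit AC50.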
KinaseGlo FLuc = Counterscreen for Luciferase (Kinase-Glo TM) Inhibition. 200,000 tested, 0.28% active. Potency, µM (titrated, usually from 38.3 µM), without a hit: top-dose activity change, negative = inhibition, usual class: inhibitors. Luciferin 4-monooxygenase (Photuris pensylvanica), Q27757. Kinase-Glo luciferase, ATP luminescence, 8 min; active = well fitted inhibition curve with a large enough effect; inconclusive = small, poorly fitted or top-dose-only effect; also: potency is read from the fitted curve at half-maximal effect; nearly all actives have a fitted effect of over 60% in size
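Luminescence was the read-out, taken after 8-minute incubation at ambient temperature. Luciferase turned over luciferin with 10 uM ATP in imidazole pH 7.2 buffer containing KCl, MgCl2, Tween 20 and BSA.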
HPGD inh = qHTS Assay for Inhibitors of HPGD (15-Hydroxyprostaglandin Dehydrogenase) | 150,000 tested, 4.3% active | Potency, µM, for the others: at the highest dose activity change, negative = inhibition, usual class: inhibitors | 15-hydroxyprostaglandin dehydrogenase [NAD(+)] (Homo sapiens), P15428 | purified HPGD, NADH fluorescence kinetic, PGE2 substrate; also: potency is read from the fitted curve at half-maximal effect
Target sequence (P15428 whole entry, looked up): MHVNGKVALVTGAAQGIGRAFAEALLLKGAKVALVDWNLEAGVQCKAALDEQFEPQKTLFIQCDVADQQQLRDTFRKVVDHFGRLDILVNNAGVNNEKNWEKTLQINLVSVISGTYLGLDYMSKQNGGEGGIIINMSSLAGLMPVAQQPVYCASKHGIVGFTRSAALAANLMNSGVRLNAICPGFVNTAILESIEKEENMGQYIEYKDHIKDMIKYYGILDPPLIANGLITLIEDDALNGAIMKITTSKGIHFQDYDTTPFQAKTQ
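20 nM HPGD preincubated 15 min at room temperature with compound in 50 mM Tris-HCl pH 8, 0.01% Tween 20. Started with 1 mM NAD+ and 30 uM prostaglandin E2; NADH fluorescence (360/450 nm) read 5 times over 30-s intervals, last minus first.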
Lamin A splicing = qHTS Assay for Modulators of Lamin A Splicing. 200,000 tested, 0.01% active. AID 1487, 2009. Potency, µM (series often up to 46.1 µM), inactives show at the top dose ratio change, negative = inhibition, actives largely listed as inhibitors. HeLa LMNA splicing GFP/RFP minigene ratio, 48 h; active = well fitted inhibition curve with a large enough effect in the signal ratio, with a control signal flat, not every such curve was filed as active; inconclusive = small, poorly fitted or top-dose-only effect, or effect the other way, or a change in a side signal; the % refers to the signal ratio; also: potency is read from the fitted curve at half-maximal effect
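S3 HeLa stable clones carrying a lamin A-EGFP splicing minigene plus DsRed2 were seeded at 600 cells/well in Opti-MEM with 2% FBS, pin-dosed and incubated 48 h at 37°C. Acumen cytometry (488 nm) gave the GFP/RFP total-intensity ratio.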
* marks the source's active call; other numbers are inactive results; ? = inconclusive; . = not tested or not shown; [ ] = remark or other dose. Rows were chosen to be rich in hits. Some 10% of all compounds tested hit in one or more screens of this group. Unless noted, calls follow the shape of the dose curve; as a rule, active = well fitted inhibition curve with a large enough effect (not every such curve was filed as active); inconclusive = small, poorly fitted or top-dose-only effect, or another doubt; inactive = no such curve, though single readings can be large or run the other way. Unless noted, % is scaled to controls: 0 for no effect and ±100 for the full control effect.

SMILES | ALDH1A1 inh | PNC inhibitor | IMPase inh | KinaseGlo FLuc | HPGD inh | Lamin A splicing
N#CC1=C(Nc2ccccc2)SC=C(c2ccc(Cl)c(Cl)c2)N=C1N1CCOCC1 | ? | 79 | 11 | -3% | -7% | 13%[0.0737 µM]
N#Cc1cccc(NC(=O)CSc2ccc3c4c(cccc24)C(=O)c2ccccc2-3)c1 | 18µM* | ? | -21 | -1% | -29% | 12%
CCCc1ccc(Oc2cn[nH]c2-c2ccc(O)c(C)c2O)cc1 | 5% | 0 | 9 | -2% | 18µM* | ?
COc1ccc(-c2oc3ncn4nc(COc5ccccc5C)nc4c3c2-c2ccc(OC)cc2)cc1 | . | . | 2 | . | . | .
O=C(NC1CCCC1)c1ccc(Br)o1 | -3% | -85* | -5 | -2% | 16µM* | 0%
O=C1OC(c2ccccc2)/C(=C(/O)c2ccccc2)C1=O (centres undefined) | 0.79µM* | ? | -15 | 2% | -18% | 8%
NC(=O)CSc1nccn1Cc1ccccc1 | 10µM* | . | . | 0% | . | .
Cn1cnnc1SCC(=O)Nc1ccc2nc(SCc3ccccc3)sc2c1 | 3.5µM* | -1 | 7 | 2% | ? | 11%
CC[n+]1ccccc1/C=C/c1ccc(N(C)C)cc1 | ? | . | . | -10% | . | .
[O-]/C(=C(\C(=S)Nc1cccc2ccccc12)[n+]1ccccc1)c1ccc2c(c1)OCCO2 | 10µM* | -18 | 8 | 2% | ? | 21%
O=C(CN(c1ccc(Cl)cc1)S(=O)(=O)c1ccc(Cl)c([N+](=O)[O-])c1)NCCc1ccccc1 | 25µM* | . | . | 0% | . | .
COc1cc(/C=N/NS(=O)(=O)c2ccc(C(C)(C)C)cc2)cc([N+](=O)[O-])c1O | 7.9µM* | . | . | . | . | .
CCc1nnc(NC(=O)C2CCN(S(=O)(=O)c3ccc(C)cc3)CC2)s1 | 12% | . | . | 4% | . | -3%[46 µM]
Cc1nn(Cc2ccccc2Cl)c(C)c1C(=O)Nc1nnc(C2CC2)s1 | ? | -97* | 2 | 0% | -25% | ?
COC(=O)c1ccccc1NC1=C/C(=N\S(=O)(=O)c2cccs2)c2ccccc2C1=O | 3.2µM* | -22 | 15 | ? | ? | ?
O=C(N/N=C\c1ccc(Br)o1)C1COc2ccccc2O1 (centres undefined) | ? | . | . | 3% | . | -21%[46 µM]
CCNc1ccc(S(=O)(=O)N(C)C)cc1NCC(=O)Nc1ccccc1Br | 25µM* | . | . | 0% | . | 1%[46 µM]
O=C(CCl)N(C/C=C/c1ccccc1)c1ccc2c(c1)OCCO2 | 0.79µM* | . | . | -1% | . | ?
O=C(Nc1ccc(F)cc1)C(c1ccccc1)N1CCN(C(=O)c2ccco2)CC1 (centres undefined) | 5µM* | 36 | 4 | 0% | -18% | 1%
COc1ccc(OC)c(NC(=O)c2ccc3nc(C(C)C)oc3c2)c1 | . | . | . | . | . | 7%[46 µM]
CC(C)c1cc(C(=O)NNC(=S)NCc2ccco2)c(O)c(C(C)C)c1 | 22µM* | 18 | -9 | 2% | ? | ?
O=C(NCCN1CCOCC1)C1CCC(CNS(=O)(=O)c2ccccc2)CC1 (centres undefined) | 13µM* | 14 | . | 2% | -12% | -6%
CCOCCn1c(SCc2ccc(F)cc2)nc2c1c(=O)[nH]c(=O)n2C | -2% | 15 | -6 | 3% | -8% | 6%
COc1cccc(C(=O)N2CCN(Cc3ccccc3[N+](=O)[O-])CC2)c1 | ? | ? | . | 2% | 1% | -5%
Cc1nc2ccc(S(=O)(=O)N(CC(=O)Nc3ccc(Cl)cc3)Cc3ccccc3)cc2s1 | . | . | . | . | . | -4%[46 µM]
SMILES | ALDH1A1 inh | PNC inhibitor | IMPase inh | KinaseGlo FLuc | HPGD inh | Lamin A splicing
O=C(c1ccco1)N1CCC2(CC1)CN(c1ccccn1)C2 | ? | . | . | -6% | ? | .
COc1ccccc1N1CCN(S(=O)(=O)c2ccc3nc(-c4ccccc4)[nH]c3c2)CC1 | -3% | -113* | . | 1% | -20% | ?
Nc1ccc(-c2cc(N)n(-c3ccccc3)n2)cc1 | 11µM* | ? | -1 | -28% | -21% | 4%
O=C(NNC(=O)c1cccnc1)NC12CC3CC(CC(C3)C1)C2 | 4% | -81* | . | 2% | -5% | -3%
O=S(=O)(c1cccc(F)c1)N1CCC(CO)(Cc2cccc(F)c2)CC1 | -8% | . | . | 2% | . | ?
COc1cccc(C(=O)N2c3cc(C)ccc3C(C)(c3ccccc3)CC2(C)C)c1 (centres undefined) | . | . | -4 | . | . | .
O=C(Nc1c(C(=O)c2ccccc2)oc2ccccc12)c1ccc(F)cc1 | . | . | -17 | . | . | .
CCCCOc1ccc(C(=O)N2CCCC2C(=O)O)cc1 (centres undefined) | -1% | -100* | ? | 0% | -18% | 5%
Cc1ccccc1C(=O)NCc1nnc(SCC(=O)N2CCN(c3ccccc3)CC2)n1C | 10µM* | ? | 9 | -1% | 0% | -7%
CN1CCN(c2ncc3nc(-c4ccccc4)c(=O)n(Cc4ccc(F)cc4)c3n2)CC1 | ? | . | . | -2% | -14% | .
CCc1n[nH]c2c1/C(=N\O)CC(c1ccccc1)C2 (centres undefined) | -8% | -30 | -1 | 0% | 4µM* | ?
Cc1ccc(Cn2c(C(=O)NCCCN3CCOCC3)cc3sccc32)cc1 | ? | ? | ? | -2% | -18% | -8%
O=S(=O)(c1ccccc1)N1CCC[C@@]2(CCN(Cc3nccs3)C2)C1 | -12% | . | . | -1% | -2% | .
COc1ccc(-n2ncc(C(=O)N3CCc4ccccc4C3)c2C2CCN(C(=O)OC(C)(C)C)CC2)cc1 | . | . | . | . | . | -1%[46 µM]
O=C(c1cc(=O)[nH]c2ccccc12)N1CCN(c2ccc([N+](=O)[O-])cc2)CC1 | 3µM* | . | . | . | . | .
Cc1ccc(-c2nnc(Nc3ccc(O)cc3)c3ccccc23)cc1S(=O)(=O)N1CCN(C)CC1 | . | . | 5 | . | . | .
S=c1[nH]nc(-c2cccnc2)n1/N=C/c1ccc(Br)s1 | ? | -9 | . | 0% | 16µM* | 3%
COc1cccc2c1OC(=O)CC2c1ccccc1C (centres undefined) | -11%[120 µM] | . | . | 2%[39.9 µM] | ? | .
CCCSc1nnc2n(N)c(=O)c3ccccc3n12 | -12% | ? | 8 | 3% | -2% | 4%
CCCn1c2ccccc2c2cnn(CC(=O)N3CCC(C(=O)OCC)CC3)c(=O)c21 | . | . | . | . | . | 8%[46 µM]
CCOc1ccc(CN2CCNC(=O)C2CC(=O)NCCC2=CCCCC2)cc1 (centres undefined) | ? | . | . | -1% | . | .
COc1ccc(CCn2c3c(c(=O)[nH]c2=O)C(NC(=O)c2ccccc2F)(C(F)(F)F)C(=O)N3)cc1OC (centres undefined) | . | . | -14 | . | . | .
